Experimental data from PubChem BioAssay AID2685 (National Center for Advancing Translational Sciences (NCATS), 2010).
About 2,100 (0.66%) of roughly 320,000 compounds were called active. Roughly 53% stayed inconclusive and do not appear here. This is one part of a sample in which actives are shown more often than they occur. Calls come from the whole dose curve; as a rule, active = well fitted inhibition curve with a large enough effect in the signal ratio, with a control signal flat (not every such curve was filed as active); inconclusive = small, poorly fitted or top-dose-only effect, or effect the other way, or a change in a side signal; inactive = flat fitted curve, though single readings scatter; the % refers to the signal ratio.

Assay: qHTS Assay for Lipid Storage Modulators in Drosophila S3 Cells;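 for cell number change: cells counted by Cell Tracker Red CMTPX staining in the red channel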; for lipid storage change, negative = inhibition: % is set by controls: 0 for no effect and ±100 for the full control effect
Conditions: BODIPY lipid droplet fluorescence, 18-24 h, cells fed with added oleic acid; cell number change: measured here: cell count max response; series mostly up to 46.1 µM
Procedure, shortened: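 Drosophila S3 cells loaded with oleic acid (400 uM, as added) and compounds at several concentrations; lipid droplets imaged by 488-nm laser-scanning cytometry, 500–530 nm intensity and object ratio to cell channel. Percent activity normalized to 20 uM Triacsin C.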
Potency is the fitted concentration of half-maximal effect.

Row | Compound | Potency | cell number change [%] | lipid storage change, negative = inhibition
1 | COCCCNC(=O)CCC(=O)NNc1nc2ccccc2c2nc(-c3ccccc3)nn12 | inactive | 5.05 | 
2 | CCN1CCCC1CNCc1ccccc1OCc1ccc(F)cc1 (stereo unspecified) | inactive | 13.4 | 
3 | COc1ccc(NC(=O)c2cccc(N3C(=O)C4C5C=CC(C5)C4C3=O)c2)c(OC)c1 (stereo unspecified) | inactive | -15.9 | 
4 | CC(=O)N1CCN(c2ccc(NC(=O)c3ccco3)cc2)CC1 | inactive | -9.52 | 
5 | Nc1nc2ccc(Oc3ccccc3)cc2s1 | inactive | -7.07 | 
6 | Cc1ccc(S(=O)(=O)N2CCOCC2)cc1NC(=O)COC(=O)CNC(=O)c1ccccc1 | inactive | 5.41 | 
7 | COc1ccc(OC)c(C(=O)CSc2nnc(Cc3cccs3)n2C)c1 | inactive | -18.3 | 
8 | COc1ccccc1NC(=O)C1CCCN(S(=O)(=O)c2ccc(-n3cnnn3)cc2)C1 (stereo unspecified) | inactive | -7.69 | 
9 | Cc1nc(SCC(=O)N(C)Cc2ccco2)c2c(C)c(C)sc2n1 | inactive | -25.2 | 
10 | Cc1ccc2nc(SCC(=O)Nc3cc(C)on3)nc(=O)n2c1 |  | 23.9 | -10.5% [at 0.0737 µM] (inactive)
11 | COc1ccc(C(C(=O)NCC2CCCO2)N(Cc2cccs2)C(=O)c2snc(C(N)=O)c2N)cc1OC (stereo unspecified) | inactive | 25.6 | 
12 | COc1nc(N2CCCC2)nc(-n2nnc(C(C)=O)c2C)n1 | inactive | 9.7 | 
13 | O=C(Nc1cccc(NC(=O)c2ccc(Br)o2)c1)c1ccccc1 | inactive | -12.9 | 
14 | O=C(/C=C/c1cccc([N+](=O)[O-])c1)c1ccc2c(c1)OCCO2 | 18.4 µM (active) | -6.34 | 
15 | O=C(CSc1nc(-c2ccc(F)cc2)cs1)NCCN1C(=O)CSC1=O | inactive |  | 
16 | CC1CCN(C(CNS(=O)(=O)c2ccccc2)c2ccccc2)CC1 (stereo unspecified) | 0.461 µM (active) | 12.1 | 
17 | Cc1ccc(CNC(=O)COc2cccc3c2OC(C)(C)C3)cc1 | 10.3 µM (active) |  | 
18 | CC(C)(CO)N=C1NS(=O)(=O)c2cc([N+](=O)[O-])ccc21 | inactive | 2.18 | 
19 | CC(O)c1nc2ccc(C(=O)O)cc2[nH]1 (stereo unspecified) | inactive | -0.214 | 
20 | Cc1cc(-n2c(C)cc(C(=O)COc3cc(F)ccc3[N+](=O)[O-])c2C)no1 | 8.2 µM (active) | 1.91 | 

Row | Compound | Potency | cell number change [%] | lipid storage change, negative = inhibition
21 | CS(=O)(=O)Oc1ccc(/C=C2\C(=N)N3N=C(CC(=O)N4CCOCC4)SC3=NC2=O)cc1Cl | inactive | 6.05 | 
22 | O=C(Nc1ccc2oc(-c3cccnc3)nc2c1)c1ccco1 | inactive | -3.59 | 
23 | CCOC(=O)Nc1ccc(S(=O)(=O)N2CCC(C)CC2)cc1 | inactive | 5.9 | 
24 | Cn1c(SCc2ccc(Br)cc2)nc2ccccc2c1=O | inactive | -15.2 | 
25 | CCOC(=O)c1nn(-c2ccc(C)c(C)c2)c(=O)c(C#N)c1C | inactive | -19.4 | 
26 | COc1ccccc1NC(=O)C(=O)c1cn(CC(=O)N2CCCC2)c2ccccc12 | inactive | 8.26 | 
27 | CNC(=S)NNC(=O)Cn1ccc(C)n1 | inactive | -2.68 | 
28 | Cn1c(=O)c2c(nc(NCCCO)n2Cc2cccc(Br)c2)n(C)c1=O | inactive |  | 
29 | Cc1cc(C(=O)CSc2nn3c(=O)c(C(C)(C)C)nnc3s2)c(C)n1C1CC1 | inactive |  | 
30 | CC(C)CCNC(=O)c1cccc(Cl)c1 | inactive | 19.2 | 
31 | c1ccc(C2CCC(N3CCC(N4CCCCC4)CC3)CC2)cc1 (stereo unspecified) | inactive | -17 | 
32 | Cc1cccc(NC(=O)c2c(C)cc(=O)oc2C)n1 | 8.2 µM (active) | -10.1 | 
33 | Cc1cc(N2CCOCC2)n2ncc(-c3ccccc3)c2n1 | inactive | -5.35 | 
34 | C=C1CCC[C@]2(C)C[C@H]3OC(=O)C(CN4CC(C)OC(C)C4)[C@H]3C[C@@H]12 (stereo partly specified) | inactive | 8.39 | 
35 | O=C(C1=C[C@@H](c2coc3ccccc3c2=O)C[C@@H](OCCCCO)O1)N1CCN(Cc2ccc3c(c2)OCO3)CC1 | inactive | -4.69 | 
36 | O=C(CSc1ccccc1)Nc1nnc(COc2ccc(Cl)cc2)s1 | 9.2 µM (active) | -4.77 | 
37 | Cc1ccc(-c2nnn(CC(=O)N3C(C)CCCC3C)n2)cc1 (stereo unspecified) | 10.3 µM (active) | -11 | 
38 | COc1cc(S(=O)(=O)N2CCOCC2)ccc1NC(=O)COC(=O)c1ccccn1 | inactive | 9.96 | 
39 | COC(=O)c1ccccc1CSc1nsc(/C=C/N(C)C)c1C#N | inactive | 7.59 | 
40 | O=C(NC1CCCCC1)C1CCCN(S(=O)(=O)c2ccc(F)cc2)C1 (stereo unspecified) | inactive | 2.52 | 

Row | Compound | Potency | cell number change [%] | lipid storage change, negative = inhibition
41 | COc1ccc(/C=C2/SC(=O)N(CC(O)Cn3c4ccccc4c4ccccc43)C2=O)cc1 (stereo unspecified) | inactive | -7.54 | 
42 | CCOC(=O)CSc1nc2ccccc2c(=O)n1CC1CCCO1 (stereo unspecified) | inactive | 0.196 | 
43 | CCCCN(C(=O)C1CC(=O)N(c2ccc(C)cc2)C1)c1c(N)n(CCC)c(=O)[nH]c1=O (stereo unspecified) | 20.6 µM (active) | -1.39 | 
44 | CCN(CC(=O)Nc1cccc(S(=O)(=O)N2CCOCC2)c1)Cc1ccccc1 |  |  | -10.6% [at 0.0737 µM] (inactive)
45 | COc1ccc(/C=C2\N=C(C)N(c3ccc4ccccc4c3)C2=O)cc1OC | 5.17 µM (active) | 14.3 | 
46 | CCCCCn1c(=O)[nH]c2cc(C(=O)N3CCN(C(=O)OCC)CC3)ccc2c1=O | 3.66 µM (active) |  | 
47 | O=[N+]([O-])c1ccc(N2CCN(CCO)CC2)cc1Sc1nc2ccccc2[nH]1 | inactive | -10.6 | 
48 | CC1CCN(CCCNC(=O)C2CCC(CNS(=O)(=O)c3cccc4nsnc34)CC2)CC1 (stereo unspecified) | inactive |  | 
49 | N#C/C(=C\c1c(N2CCC(C(N)=O)CC2)nc2ccccn2c1=O)C(=O)NC1CCCCC1 | 0.164 µM (active) | -18.3 | 
50 | COc1cccc(NC(=O)COc2ccc(C(=O)N3CCN(C)CC3)cc2)c1 | inactive | 10.4 | 
51 | CCOc1cccc(C(=O)Nc2ccc3ccccc3c2)c1 | inactive | 17.9 | 
52 | CCc1nc2ccccc2c(C(=O)OCC(=O)NCc2ccco2)c1C | inactive | 16.5 | 
53 | COc1ccc(C(=O)C[n+]2cccc(C)c2)cc1 | inactive | 11.3 | 
54 | O=C(N=C1N=C2C=CC=CN2Cc2ccccc21)c1ccc(S(=O)(=O)N2CCCC2)cc1 | inactive | 13.8 | 
55 | C=CCn1c(SCc2nc3sc(C(=O)O)c(C)c3c(=O)[nH]2)nnc1-c1ccccc1 | inactive | -15.1 | 
56 | O=C1C2CC=C(Cl)CC2C(=O)N1CCC[n+]1cccc2ccccc21 (stereo unspecified) | inactive | -1.42 | 
57 | COc1ccc(Cl)cc1S(=O)(=O)N1CCC(C(=O)NCC2CCCO2)CC1 (stereo unspecified) | inactive | 6.08 | 
58 | O=C(Nc1ccc(Cl)cc1)C1CCCN(c2ncnc3c2nc2n3CCCCC2)C1 (stereo unspecified) | inactive | -19.1 | 
59 | CCOc1cc(CNCC2CCCN2CC)cc(Cl)c1OC (stereo unspecified) | inactive | 12.4 | 
